# Activity calls are given as the source filed them. Calls follow the shape of the dose curve; as a rule, active = well fitted curve in the direction sought with a large enough effect; inactive = no such curve, though single readings can be large or run the other way.
# Target: D(2) dopamine receptor (Homo sapiens) (UniProt P14416)
# Experiment: HTS Assay for Allosteric Antagonists of the Human D2 Dopamine Receptor: Hit Validation in primary assay
# Settings: HEK293 TREx D2, calcium flux, dopamine EC80 antagonism; series mostly up to 41.8 µM
# Excerpt: Dopamine receptors (DARs) are involved in the etiology and/or therapy of a number of neuropsychiatric and endocrine disorders. For instance, all receptor-based antiparkinsonian drugs work via stimulating the D2 DAR subtype whereas all FDA-approved antipsychotic agents are antagonists of this receptor. […] There are three different types of allosteric modulators that we are seeking, two of which will stimulate or augment receptor signaling, allosteric agonists and potentiators, while the third, allosteric antagonists, will attenuate receptor signaling. The present primary screening assay measures compound antagonism after an EC80 addition of dopamine by tracking calcium flux in a […], inducible Hek293 Trex D2 cell line. NIH Chemical Genomics Center [NCGC] NIH Molecular Libraries Probe Centers Network [MLPCN] MLPCN Grant: NS064831 Assay Submitter (PI): David Sibley
# Freshly passaged cells are plated in 1536 well black, clear bottom plates at a density of 4000 cells/well in 3 ul of complete media containing 1x tetracycline inducer. After an overnight incubation at 30 C in 5% CO2, cells are loaded with 2 ul of the no wash Calcium Assay Kit (ABD Bioquest) and incubated at room temperature for 30 to 90 minutes before it's read.
# Sequence of D(2) dopamine receptor (Homo sapiens) (P14416 whole entry, looked up): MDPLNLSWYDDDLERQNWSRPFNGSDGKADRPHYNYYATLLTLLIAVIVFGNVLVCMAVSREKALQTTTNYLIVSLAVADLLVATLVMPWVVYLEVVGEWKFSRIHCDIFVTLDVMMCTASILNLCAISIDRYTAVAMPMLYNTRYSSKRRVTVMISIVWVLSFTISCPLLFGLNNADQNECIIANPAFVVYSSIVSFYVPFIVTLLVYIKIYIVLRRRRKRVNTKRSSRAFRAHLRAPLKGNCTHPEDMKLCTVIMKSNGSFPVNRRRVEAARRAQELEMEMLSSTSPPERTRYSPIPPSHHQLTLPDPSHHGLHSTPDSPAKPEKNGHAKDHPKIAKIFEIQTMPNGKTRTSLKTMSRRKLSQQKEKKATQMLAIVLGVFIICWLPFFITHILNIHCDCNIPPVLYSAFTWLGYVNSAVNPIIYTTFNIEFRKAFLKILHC
row,Compound,outcome
1,CCN1C[C@@]2(C)CC[C@@H](OC)[C@@]34C2C(O)[C@@]2(OCO[C@]25CC(OC)C2C[C@@]3(O)C5C2O)C14 (stereo not given in full),inactive
2,CN1C2CC(OC(=O)C(CO)c3ccccc3)CC1C(O)C2 (stereo not given),inactive
3,NNCc1ccccc1,inactive
4,CC1C(=O)OC2O[C@]3(C)CC[C@H]4C(C)CCC1[C@]24OO3 (stereo not given in full),inactive
5,CC(N)C(O)c1ccc(O)c(O)c1 (stereo not given),inactive

# From PubChem BioAssay AID624453 (National Center for Advancing Translational Sciences (NCATS), 2012)
